Our source for the 1-h baseline activity values is the supplement of paper PMC9950053.

Structures can show the parent of a compound that is named as a salt.

This test has as its system Danio rerio larvae (5 dpf). Nature of the test: 1-h baseline activity (% time moving, periods 1-6) minus DMSO control (percentage points); higher = more locomotor activity than DMSO larvae. Conditions: 10 µM; exposure time: 3 h pre-incubation + 3 h imaging. The method, then:
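Wild-type 5 dpf zebrafish larvae (n=48 per drug, 96-well plates, 28.5 °C) were exposed to Tocris FDA-approved library compounds at 10 µM (0.1% DMSO) for 3 h before and 3 h during imaging. Images were taken every 6 s during visual (moving coloured lines) and acoustic stimuli, and larvae were tracked with the DeepLabCut-based Z-LaP Tracker. Each behavioural measure is the treated-group mean minus the DMSO vehicle control mean (n=844), in percentage points. This mapping covers compounds with 4-character plate codes.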
Take `COc1ccc(Cl)cc1C(=O)NCCc1ccc(S(=O)(=O)NC(=O)NC2CCCCC2)cc1` [Glibenclamide]: the 1-h baseline activity was -0.0251.

Take `Cc1ccsc1C(=CCCN1CCC[C@@H](C(=O)O)C1)c1sccc1C` [Tiagabine hydrochloride]: the 1-h baseline activity was found to be 7.89. As for `C=C1[C@H](CO)[C@@H](O)C[C@@H]1n1cnc2c(=O)[nH]c(N)nc21` [Entecavir], the figure is -2.24; as for `Cc1c(-c2ccc(O)cc2)n(Cc2ccc(OCCN3CCCCCC3)cc2)c2ccc(O)cc12` [Bazedoxifene acetate], -14.5; as for `Cn1cnc([N+](=O)[O-])c1Sc1ncnc2[nH]cnc12` [Azathioprine], 7.62. For `Brc1c(NC2=NCCN2)ccc2nccnc12` the value was -17.8. As for `CO[C@H]1/C=C/O[C@@]2(C)Oc3c(C)c(O)c4c(O)c(c5c(nc6cc(C)ccn65)c4c3C2=O)NC(=O)/C(C)=C\C=C\[C@H](C)[C@H](O)[C@@H](C)[C@@H](O)[C@@H](C)[C@H](OC(C)=O)[C@@H]1C` [Rifaximin], the figure is -1.58; as for `COc1ccc(C[C@@H](C)NC[C@H](O)c2ccc(O)c(NC=O)c2)cc1` [Arformoterol tartrate], 41.7; as for `CC(c1cc2ccccc2s1)N(O)C(N)=O` (stereo not given) [Zileuton], -1.65. As to `CCOc1cc(CC(=O)N[C@@H](CC(C)C)c2ccccc2N2CCCCC2)ccc1C(=O)O` [Repaglinide], the 1-h baseline activity is 4.99. As for `O=C(O[C@@H]1C[C@@H]2C[C@H]3C[C@H](C1)N2CC3=O)c1c[nH]c2ccccc12` [Dolasetron mesylate], the figure is -3.58. As for `CCCN(CCC)S(=O)(=O)c1ccc(C(=O)O)cc1` [Probenecid], the figure is -2.34; as for `Cc1nc(-c2ccc(OCC(C)C)c(C#N)c2)sc1C(=O)O` [Febuxostat], -2.75.

For `OCCN(CCO)c1nc(N2CCCCC2)c2nc(N(CCO)CCO)nc(N3CCCCC3)c2n1` [Dipyridamole], the 1-h baseline activity was -3.7. With `CC(=O)O[C@]1(C(C)=O)CC[C@H]2[C@@H]3C=C(C)C4=CC(=O)CC[C@]4(C)[C@H]3CC[C@@]21C` [Megestrol Acetate], the 1-h baseline activity was -13.7.

Consider `Cc1ccc(-c2cc(C(F)(F)F)nn2-c2ccc(S(N)(=O)=O)cc2)cc1` [Celecoxib], for which the 1-h baseline activity is -5.62. As for `CCOc1nc2cccc(C(=O)O)c2n1Cc1ccc(-c2ccccc2-c2noc(=O)[nH]2)cc1` [Azilsartan], the figure is 1.25. As for `CN(C)CC/C=C1/c2ccccc2COc2ccc(CC(=O)O)cc21` [Olopatadine hydrochloride], the figure is -0.564. For `NC(=O)c1ncn([C@@H]2O[C@H](CO)[C@@H](O)[C@H]2O)n1` [Ribavirin] the value was 1.15; for `CC(C)c1nc(N(C)S(C)(=O)=O)nc(-c2ccc(F)cc2)c1/C=C/[C@@H](O)C[C@@H](O)CC(=O)O` [Rosuvastatin calcium], 2.58; for `O=C(NCC1CCCCN1)c1cc(OCC(F)(F)F)ccc1OCC(F)(F)F` (stereo not given) [Flecainide acetate], -0.107. On to `Cc1cccc(CN2CCN(C(c3ccccc3)c3ccc(Cl)cc3)CC2)c1` (stereo not given) [Meclizine dihydrochloride], for which the 1-h baseline activity was determined as 20.8. As for `CCCCc1nc(Cl)c(CO)n1Cc1ccc(-c2ccccc2-c2nnn[nH]2)cc1` [Losartan potassium], the figure is 10.3; as for `O=C(Nc1c(Cl)cncc1Cl)c1ccc(OC(F)F)c(OCC2CC2)c1` [Roflumilast], -15.9.

Consider `O=C1CCc2cc(OCCCCc3nnnn3C3CCCCC3)ccc2N1` [Cilostazol], for which the 1-h baseline activity is 10. As to `CCC(=O)O[C@]1(C(=O)SCF)[C@H](C)C[C@H]2[C@@H]3C[C@H](F)C4=CC(=O)C=C[C@]4(C)[C@@]3(F)[C@@H](O)C[C@@]21C` [Fluticasone propionate], the 1-h baseline activity is 6.52. For `COc1cccc2c1C(=O)c1c(O)c3c(c(O)c1C2=O)C[C@@](O)(C(=O)CO)C[C@@H]3O[C@H]1C[C@H](N)[C@H](O)[C@H](C)O1` [Doxorubicin hydrochloride], the 1-h baseline activity is -7.23. For `CC(C)Nc1cccnc1N1CCN(C(=O)c2cc3cc(NS(C)(=O)=O)ccc3[nH]2)CC1` [Delavirdine mesylate] the value was -4.01.

Take `CC(=O)Oc1ccccc1C(=O)O` [Aspirin]: the 1-h baseline activity is -0.776. In the case of `CCCCC(=O)N(Cc1ccc(-c2ccccc2-c2nnn[nH]2)cc1)[C@H](C(=O)O)C(C)C` [Valsartan], the 1-h baseline activity came out at 3.3. Regarding `CC(C)[C@H]1CC[C@H](C(=O)N[C@H](Cc2ccccc2)C(=O)O)CC1` [Nateglinide], the 1-h baseline activity amounted to 3.52. For `CC(=O)S[C@@H]1CC2=CC(=O)CC[C@]2(C)[C@H]2CC[C@@]3(C)[C@@H](CC[C@@]34CCC(=O)O4)[C@H]12` [Spironolactone] the value was -0.875. For `CCOc1ccccc1OCCN[C@H](C)Cc1ccc(OC)c(S(N)(=O)=O)c1` [Tamsulosin hydrochloride] the value was 3.66; for `CC1(C)O[C@@H]2[C@@H](CO[C@@]3(COS(N)(=O)=O)OC(C)(C)O[C@@H]23)O1` [Topiramate], 9.54. For the molecule `CCOC(=O)N1CCC(=C2c3ccc(Cl)cc3CCc3cccnc32)CC1` [Loratidine], the 1-h baseline activity was -19.4. Turning to `O=C(O)CCCc1ccccc1` [Sodium 4-Phenylbutyrate], the 1-h baseline activity was found to be 0.969. As for `CCCc1nc(C(C)(C)O)c(C(=O)O)n1Cc1ccc(-c2ccccc2-c2nnn[nH]2)cc1` [Olmesartan], the figure is 10.4. As for `CS(=O)(=O)CCNCc1ccc(-c2ccc3ncnc(Nc4ccc(OCc5cccc(F)c5)c(Cl)c4)c3c2)o1` [Lapatinib], the figure is -5.01. Regarding `C[C@]12CC[C@@H]3c4ccc(O)cc4C[C@@H](CCCCCCCCC[S+]([O-])CCCC(F)(F)C(F)(F)F)[C@H]3[C@@H]1CC[C@@H]2O` (stereo not given in full), the 1-h baseline activity came out at 8.32. For `CC/C(=C(\c1ccccc1)c1ccc(OCCN(C)C)cc1)c1ccccc1` [Tamoxifen citrate] the value was 26.3.
